# Data reported in the supplement of paper PMC10849652.
# Targets with a hit are over-represented here; the source holds about 7,900 in all. About 0.6% of all pairs of compound and target were hits. A number with no mark means an inactive call.
# Legend:
# Test in all cases: log2 fold change, soluble protein after heating vs DMSO (PISA); higher = thermal stabilisation; K562 cells, 10 uM, 30 min; active = over 0.2 and 3.5 SD of the protein, either way, in both replicates (recomputed)
# bafetinib = compound: Cc1ccc(NC(=O)c2ccc(CN3CC[C@H](N(C)C)C3)c(C(F)(F)F)c2)cc1Nc1nccc(-c2cncnc2)n1 [bafetinib]
# Outline: (§1)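 Values are thermal stability changes relative to control samples and are taken from duplicates. They are stated as log2 fold changes. Before quantification by TMTpro 16plex LC-MS/MS with equalised channel sums, K562 cells at 2×10^6 cells/mL were treated with 10 μM compound for 30 min, heated in aliquots for 3 min across 48°C-58°C, pooled, extracted in PBS with 0.5% NP-40 at 4°C, and centrifuged at 21,000xg for 90 min to give the soluble supernatant.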
# [1] = compound: Cc1cccc(CC(=O)N2CCc3c2ccc(-c2cn(C)c4ncnc(N)c24)c3F)n1
# Outline: as §1
# nilotinib = compound: Cc1cn(-c2cc(NC(=O)c3ccc(C)c(Nc4nccc(-c5cccnc5)n4)c3)cc(C(F)(F)F)c2)cn1 [nilotinib]
# Outline: as §1
# [2] = compound: Cc1nc(Nc2n[nH]c3c2CN(C(=O)N[C@H](CN(C)C)c2ccccc2)C3(C)C)c2sccc2n1
# Outline: as §1
# dasatinib = compound: Cc1nc(Nc2ncc(C(=O)Nc3c(C)cccc3Cl)s2)cc(N2CCN(CCO)CC2)n1 [dasatinib]
# Outline: as §1
# [3] = compound: Cc1ncc(-c2ccnc(Nc3ccc(S(C)(=O)=O)cc3)n2)n1C(C)C
# Outline: as §1
# [4] = compound: Cn1cc(-c2ccc3c(c2)CCN3C(=O)Cc2cccc(C(F)(F)F)c2)c2c(N)ncnc21
# Outline: as §1
# [5] = compound: Cn1cc(-c2ccc3nnc(C(F)(F)c4ccc5ncccc5c4)n3n2)cn1
# Outline: as §1
# tipifarnib = compound: Cn1cncc1[C@@](N)(c1ccc(Cl)cc1)c1ccc2c(c1)c(-c1cccc(Cl)c1)cc(=O)n2C [tipifarnib]
# Outline: as §1
# mubritinib = compound: FC(F)(F)c1ccc(/C=C/c2nc(COc3ccc(CCCCn4ccnn4)cc3)co2)cc1 [mubritinib]
# Outline: as §1
# [6] = compound: NC(=O)Nc1cc(-c2cccc(F)c2)sc1C(=O)N[C@H]1CCCNC1
# Outline: as §1
# [7] = compound: NC(=O)c1cnc(N[C@@H]2CCCC[C@@H]2N)nc1Nc1cccc(-n2nccn2)c1
# Outline: as §1
# [8] = compound: NC1(c2ccc(-c3nc4ccn5c(=O)[nH]nc5c4cc3-c3ccccc3)cc2)CCC1
# Outline: as §1
# [9] = compound: NCC(=O)Nc1ccc(-n2nc(C(F)(F)F)cc2-c2ccc3c(ccc4ccccc43)c2)cc1
# Outline: as §1
# entinostat = compound: Nc1ccccc1NC(=O)c1ccc(CNC(=O)OCc2cccnc2)cc1 [entinostat]
# Outline: as §1
# vorinostat = compound: O=C(CCCCCCC(=O)Nc1ccccc1)NO [vorinostat]
# Outline: as §1
# citarinostat = compound: O=C(CCCCCCNC(=O)c1cnc(N(c2ccccc2)c2ccccc2Cl)nc1)NO [citarinostat]
# Outline: as §1
# silmitasertib = compound: O=C(O)c1ccc2c(c1)nc(Nc1cccc(Cl)c1)c1ccncc12 [silmitasertib]
# Outline: as §1
# [10] = compound: O=C1NC(=O)C(c2cnc3ccccn23)=C1c1cn2c3c(cc(F)cc13)CN(C(=O)N1CCCCC1)CC2
# Outline: as §1
# [11] = compound: c1cc(OCCN2CCCCC2)cc(-c2n[nH]c3ccc(-c4nnc[nH]4)cc23)c1
# Outline: as §1
# UniProt Q96AQ8, sequence (Q96AQ8 whole entry, looked up): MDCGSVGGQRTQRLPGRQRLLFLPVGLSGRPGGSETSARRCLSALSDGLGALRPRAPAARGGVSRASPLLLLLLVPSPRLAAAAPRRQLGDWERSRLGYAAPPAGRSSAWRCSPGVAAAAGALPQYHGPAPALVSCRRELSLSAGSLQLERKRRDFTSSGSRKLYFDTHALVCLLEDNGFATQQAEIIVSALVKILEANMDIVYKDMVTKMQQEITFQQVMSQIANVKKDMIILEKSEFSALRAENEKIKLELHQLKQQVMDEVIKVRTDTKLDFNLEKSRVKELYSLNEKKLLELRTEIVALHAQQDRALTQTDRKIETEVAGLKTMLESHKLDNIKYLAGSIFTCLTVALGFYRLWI
# UniProt Q8NE86, sequence (Q8NE86 whole entry, looked up): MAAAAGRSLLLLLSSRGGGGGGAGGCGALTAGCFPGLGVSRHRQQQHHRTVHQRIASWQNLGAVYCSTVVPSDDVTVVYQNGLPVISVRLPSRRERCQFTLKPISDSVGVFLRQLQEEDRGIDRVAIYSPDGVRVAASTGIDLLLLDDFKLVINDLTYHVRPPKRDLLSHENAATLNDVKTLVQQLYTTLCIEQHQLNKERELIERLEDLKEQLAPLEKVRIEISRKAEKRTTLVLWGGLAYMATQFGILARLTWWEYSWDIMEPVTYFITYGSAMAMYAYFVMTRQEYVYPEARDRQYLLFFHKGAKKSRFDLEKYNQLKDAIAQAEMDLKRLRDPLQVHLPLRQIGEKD
# UniProt O95568, sequence (O95568 whole entry, looked up): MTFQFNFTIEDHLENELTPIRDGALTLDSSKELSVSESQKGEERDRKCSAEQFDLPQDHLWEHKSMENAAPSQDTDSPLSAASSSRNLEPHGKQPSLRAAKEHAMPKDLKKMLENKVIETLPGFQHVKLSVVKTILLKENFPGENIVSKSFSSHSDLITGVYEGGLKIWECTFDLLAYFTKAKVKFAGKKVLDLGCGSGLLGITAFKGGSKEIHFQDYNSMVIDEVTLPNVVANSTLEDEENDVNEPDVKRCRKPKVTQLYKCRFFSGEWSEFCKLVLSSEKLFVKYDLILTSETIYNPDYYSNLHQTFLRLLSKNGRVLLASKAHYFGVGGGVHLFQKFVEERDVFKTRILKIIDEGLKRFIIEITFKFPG
# UniProt Q9Y2X0, sequence (Q9Y2X0 whole entry, looked up): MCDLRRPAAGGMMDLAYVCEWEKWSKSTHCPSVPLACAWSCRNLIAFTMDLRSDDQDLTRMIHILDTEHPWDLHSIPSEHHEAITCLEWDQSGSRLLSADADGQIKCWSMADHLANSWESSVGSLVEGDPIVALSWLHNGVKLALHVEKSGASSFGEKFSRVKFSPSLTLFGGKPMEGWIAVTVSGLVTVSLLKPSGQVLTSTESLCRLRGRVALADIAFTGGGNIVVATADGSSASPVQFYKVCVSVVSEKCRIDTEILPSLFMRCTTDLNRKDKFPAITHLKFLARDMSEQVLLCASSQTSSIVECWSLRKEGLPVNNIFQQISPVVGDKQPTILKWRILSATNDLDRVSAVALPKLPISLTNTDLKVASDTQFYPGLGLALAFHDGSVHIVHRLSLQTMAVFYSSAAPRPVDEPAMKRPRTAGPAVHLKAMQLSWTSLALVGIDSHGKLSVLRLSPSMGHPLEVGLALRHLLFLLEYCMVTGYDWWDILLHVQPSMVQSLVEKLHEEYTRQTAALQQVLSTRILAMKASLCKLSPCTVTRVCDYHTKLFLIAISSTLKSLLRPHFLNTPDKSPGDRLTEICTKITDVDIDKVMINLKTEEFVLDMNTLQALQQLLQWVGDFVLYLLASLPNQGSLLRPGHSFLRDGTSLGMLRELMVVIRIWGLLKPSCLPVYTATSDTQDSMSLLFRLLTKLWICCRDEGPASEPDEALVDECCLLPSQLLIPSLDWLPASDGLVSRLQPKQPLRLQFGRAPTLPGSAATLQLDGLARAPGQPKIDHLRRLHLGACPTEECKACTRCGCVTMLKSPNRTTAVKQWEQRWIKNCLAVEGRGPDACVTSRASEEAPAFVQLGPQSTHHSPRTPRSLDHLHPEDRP
# UniProt P11717, sequence (P11717 whole entry, looked up): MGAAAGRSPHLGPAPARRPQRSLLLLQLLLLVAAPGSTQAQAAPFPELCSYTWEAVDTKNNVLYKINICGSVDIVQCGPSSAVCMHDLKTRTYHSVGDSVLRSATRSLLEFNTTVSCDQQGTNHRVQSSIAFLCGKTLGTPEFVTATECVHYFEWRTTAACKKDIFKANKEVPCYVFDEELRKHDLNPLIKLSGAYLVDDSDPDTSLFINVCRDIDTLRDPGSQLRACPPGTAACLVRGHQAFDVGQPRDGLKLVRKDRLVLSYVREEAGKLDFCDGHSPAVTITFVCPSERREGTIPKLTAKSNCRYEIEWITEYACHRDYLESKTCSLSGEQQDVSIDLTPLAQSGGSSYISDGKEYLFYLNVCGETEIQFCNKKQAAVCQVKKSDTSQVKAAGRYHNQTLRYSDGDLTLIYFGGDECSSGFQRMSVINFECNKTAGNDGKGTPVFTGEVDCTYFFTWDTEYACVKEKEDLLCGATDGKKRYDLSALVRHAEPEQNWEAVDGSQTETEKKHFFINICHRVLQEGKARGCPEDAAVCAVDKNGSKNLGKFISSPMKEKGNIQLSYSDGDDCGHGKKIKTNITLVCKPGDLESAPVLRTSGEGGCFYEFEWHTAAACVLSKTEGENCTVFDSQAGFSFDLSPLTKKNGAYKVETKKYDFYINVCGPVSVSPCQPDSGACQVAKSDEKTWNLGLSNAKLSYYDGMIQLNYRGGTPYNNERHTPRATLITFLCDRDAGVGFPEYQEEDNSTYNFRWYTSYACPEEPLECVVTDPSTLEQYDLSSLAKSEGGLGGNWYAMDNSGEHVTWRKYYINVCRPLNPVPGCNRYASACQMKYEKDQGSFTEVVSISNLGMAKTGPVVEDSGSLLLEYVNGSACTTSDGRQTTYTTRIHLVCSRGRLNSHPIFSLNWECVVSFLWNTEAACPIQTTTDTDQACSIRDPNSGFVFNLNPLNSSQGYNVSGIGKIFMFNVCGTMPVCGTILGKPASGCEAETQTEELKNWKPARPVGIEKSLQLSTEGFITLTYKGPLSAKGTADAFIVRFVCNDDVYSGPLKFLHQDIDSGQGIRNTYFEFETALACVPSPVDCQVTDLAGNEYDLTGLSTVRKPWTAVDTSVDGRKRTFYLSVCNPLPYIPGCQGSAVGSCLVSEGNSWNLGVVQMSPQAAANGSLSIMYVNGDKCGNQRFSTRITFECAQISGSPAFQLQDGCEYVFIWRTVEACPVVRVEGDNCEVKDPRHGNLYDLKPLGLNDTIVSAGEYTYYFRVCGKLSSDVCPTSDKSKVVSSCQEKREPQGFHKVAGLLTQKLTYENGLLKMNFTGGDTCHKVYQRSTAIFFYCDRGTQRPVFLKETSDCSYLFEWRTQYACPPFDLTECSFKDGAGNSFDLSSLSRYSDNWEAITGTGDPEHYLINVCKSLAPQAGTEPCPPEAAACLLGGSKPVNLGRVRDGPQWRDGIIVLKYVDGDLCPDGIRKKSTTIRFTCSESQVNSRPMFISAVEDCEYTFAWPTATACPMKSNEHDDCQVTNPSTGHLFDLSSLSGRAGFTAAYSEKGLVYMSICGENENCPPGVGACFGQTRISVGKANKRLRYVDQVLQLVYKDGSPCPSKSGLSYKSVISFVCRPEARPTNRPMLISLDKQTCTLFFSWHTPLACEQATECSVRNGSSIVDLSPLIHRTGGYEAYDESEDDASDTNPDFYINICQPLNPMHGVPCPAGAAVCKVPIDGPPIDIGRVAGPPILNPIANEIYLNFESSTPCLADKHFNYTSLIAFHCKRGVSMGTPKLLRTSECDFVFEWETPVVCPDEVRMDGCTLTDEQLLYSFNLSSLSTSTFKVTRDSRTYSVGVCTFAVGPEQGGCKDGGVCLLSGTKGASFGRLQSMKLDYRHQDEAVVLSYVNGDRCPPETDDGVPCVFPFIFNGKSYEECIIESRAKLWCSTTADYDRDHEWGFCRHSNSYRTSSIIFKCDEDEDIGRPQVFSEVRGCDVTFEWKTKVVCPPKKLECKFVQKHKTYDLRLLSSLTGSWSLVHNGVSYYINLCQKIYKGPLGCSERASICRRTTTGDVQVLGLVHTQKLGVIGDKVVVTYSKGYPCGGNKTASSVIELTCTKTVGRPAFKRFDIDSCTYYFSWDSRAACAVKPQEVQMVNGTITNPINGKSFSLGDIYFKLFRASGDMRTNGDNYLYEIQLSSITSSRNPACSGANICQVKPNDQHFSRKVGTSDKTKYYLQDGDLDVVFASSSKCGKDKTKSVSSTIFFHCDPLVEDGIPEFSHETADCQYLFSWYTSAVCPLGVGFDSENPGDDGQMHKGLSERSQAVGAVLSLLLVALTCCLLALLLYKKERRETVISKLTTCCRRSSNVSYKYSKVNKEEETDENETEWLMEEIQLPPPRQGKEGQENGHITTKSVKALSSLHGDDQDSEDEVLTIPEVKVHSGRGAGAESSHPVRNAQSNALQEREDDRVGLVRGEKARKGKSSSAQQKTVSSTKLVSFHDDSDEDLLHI
# UniProt Q8NC56, sequence (Q8NC56 whole entry, looked up): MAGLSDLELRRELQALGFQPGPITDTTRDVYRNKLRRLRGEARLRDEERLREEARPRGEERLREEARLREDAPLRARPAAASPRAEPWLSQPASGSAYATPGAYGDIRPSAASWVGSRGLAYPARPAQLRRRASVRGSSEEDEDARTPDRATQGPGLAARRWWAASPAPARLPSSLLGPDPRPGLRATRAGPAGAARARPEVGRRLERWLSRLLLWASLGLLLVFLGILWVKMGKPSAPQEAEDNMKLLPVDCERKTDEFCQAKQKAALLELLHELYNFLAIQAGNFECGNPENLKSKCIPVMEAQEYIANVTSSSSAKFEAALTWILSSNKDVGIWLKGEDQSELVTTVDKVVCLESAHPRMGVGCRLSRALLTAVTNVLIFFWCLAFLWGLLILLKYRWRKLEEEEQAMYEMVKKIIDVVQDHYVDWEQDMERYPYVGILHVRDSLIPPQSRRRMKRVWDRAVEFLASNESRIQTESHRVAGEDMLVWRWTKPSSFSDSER
Target,log2 fold change (bafetinib),log2 fold change [1],log2 fold change (nilotinib),log2 fold change [2],log2 fold change (dasatinib),log2 fold change [3],log2 fold change [4],log2 fold change [5],log2 fold change (tipifarnib),log2 fold change (mubritinib),log2 fold change [6],log2 fold change [7],log2 fold change [8],log2 fold change [9],log2 fold change (entinostat),log2 fold change (vorinostat),log2 fold change (citarinostat),log2 fold change (silmitasertib),log2 fold change [10],log2 fold change [11]
MCUR1 (UniProt Q96AQ8),0,0,0.015,0.015,-0.037,-0.004,0.031,-0.091,-0.028,0.044,-0.043,-0.048,0.011,0.01,-0.028,-0.026,-0.001,-0.023,-0.036,-0.018
MAIP1 (UniProt Q8WWC4),-0.147,0.005,0.027,0.007,-0.021,-0.004,0.031,0.028,-0.047,-0.006,-0.061,-0.06,-0.129,-0.009,-0.015,0.017,0.076,-0.012,-0.085,-0.012
KCT2 (UniProt Q8NC54),-0.114,0.045,-0.01,-0.023,0.045,0.021,0.01,0.073,0.125,0.052,0.047,-0.029,-0.378 (active),0.013,-0.054,0.022,0.05,0.035,0.047,-0.02
KPNA6 (UniProt O60684),-0.071,0.078,-0.054,-0.038,-0.067,0.003,-0.098,-0.015,-0.033,-0.067,0.01,-0.007,-0.06,-0.002,0.051,0.061,0.047,0.219,0.067,-0.159
MCU (UniProt Q8NE86),-0.173,0.032,-0.017,0.128,-0.055,-0.026,-0.03,0,-0.005,0.024,0.005,-0.059,-0.142,-0.131,0.034,-0.013,0.075,-0.007,-0.034,-0.052
LEMD2 (UniProt Q8NC56),-0.036,-0.008,-0.035,-0.123,-0.079,0.011,0.089,0.008,-0.045,-0.021,0.008,-0.139,-0.112,-0.157,0.004,0.04,0.058,-0.044,-0.02,-0.046
KPNB1 (UniProt Q14974),0.029,0.029,-0.129,-0.09,-0.072,-0.018,-0.09,-0.045,-0.12,0.019,0.025,-0.087,-0.073,-0.037,0.055,0.038,0.097,0.099,0.068,-0.059
MED16 (UniProt Q9Y2X0),0.018,-0.009,-0.014,-0.092,0.141,-0.287,-0.144,0.009,-0.029,0.024,0.108,0.021,-0.005,-0.044,-0.047,0.107,-0.094,0.026,0.06,-0.117
MICU1 isoform 3 (UniProt Q9BPX6),-0.098,0.106,-0.037,-0.012,-0.065,-0.022,-0.012,-0.055,-0.019,-0.064,-0.048,-0.022,-0.012,0.039,0.016,0.017,0.053,0.117,0.027,-0.085
MAPKAPK2 (UniProt P49137),0.125,0.017,0.145,0.045,-0.086,-0.011,-0.014,-0.022,-0.022,-0.009,0.12,0.035,-0.14,0.034,0.018,0.04,0.058,0.06,-0.128,-0.006
METTL18 (UniProt O95568),-0.091,-0.049,-0.092,0.028,0.054,-0.023,-0.022,-0.087,0.019,0.036,-0.028,0.008,-0.034,0.023,-0.02,0.041,-0.046,0.03,0,-0.016
IGF2R (UniProt P11717),-0.338 (active),0.021,-0.02,-0.087,-0.023,0.021,0,0.023,0.045,0.003,-0.032,0.03,-0.546 (active),0.006,-0.008,0,0.07,0.021,-0.063,-0.184
KIF3A (UniProt Q9Y496),0.022,-0.047,-0.128,0.054,-0.068,0.093,0.025,-0.043,-0.031,0.018,0.075,0.078,-0.011,-0.014,-0.011,-0.137,-0.076,-0.068,-0.048,-0.051
MAGI1 (UniProt Q96QZ7),-0.055,-0.023,0.015,-0.477 (active),0.039,-0.044,0.052,-0.079,0.079,-0.021,-0.069,-0.042,0.003,-0.022,0.019,0.07,0.022,0.125,0.035,-0.081
KHDC4 (UniProt Q7Z7F0),-0.051,0.057,0.063,-0.054,-0.009,-0.053,-0.006,-0.053,-0.133,0.004,-0.017,-0.003,-0.078,-0.034,0.009,0.028,0.08,0.01,-0.155,-0.052
MAP3K20 (UniProt Q9NYL2),-0.246 (active),0.039,-0.216,0.057,-0.712 (active),-0.079,-0.065,-0.019,-0.013,-0.041,-0.008,0.035,-0.012,-0.03,0.019,0,0.002,0.031,0.026,-0.09
